Most compounds without a hit are left out; they make up all but 1.5% or so of the library.
GALK inhibitor: inhibitors of human galactokinase. P51570. Purified GALK, Kinase-Glo residual ATP luminescence. Potency, µM (titrated, usually from 57.5 µM), for inactives: top-dose activity change, negative = inhibition, actives largely listed as inhibitors. 270,000 compounds, 0.007% hits. AID 1868; note: potency is the fitted concentration of half-maximal effect
Target sequence (P51570 whole entry, looked up): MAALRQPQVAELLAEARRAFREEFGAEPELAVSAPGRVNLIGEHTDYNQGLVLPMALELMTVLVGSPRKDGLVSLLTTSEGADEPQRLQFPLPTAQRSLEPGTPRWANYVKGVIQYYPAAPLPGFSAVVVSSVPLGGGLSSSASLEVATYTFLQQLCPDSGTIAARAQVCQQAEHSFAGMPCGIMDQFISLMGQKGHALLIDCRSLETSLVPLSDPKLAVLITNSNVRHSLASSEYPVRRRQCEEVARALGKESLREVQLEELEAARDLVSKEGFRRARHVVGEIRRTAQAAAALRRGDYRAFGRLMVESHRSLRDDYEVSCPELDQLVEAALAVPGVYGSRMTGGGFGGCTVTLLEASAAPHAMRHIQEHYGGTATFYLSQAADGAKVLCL
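The enzyme phosphorylates galactose (100 uM) using ATP (35 uM); inhibition is detected as higher residual ATP, quantified by bioluminescence after 1 h reaction at room temperature, pH 8.0.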
Eya2 phos inh: inhibitors of human Eya2 phosphatase activity; recombinant Eya2, OMFP fluorescence dephosphorylation (OMFP is methylfluorescein phosphate); Potency, µM (doses to about 76.9 µM), inactives show at the top dose activity, negative = inhibition, hits mostly inhibitors; 330,000 compounds, 0.006% hits; AID 488837; note: potency is the fitted concentration of half-maximal effect
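Eya2 (0.2 uM) preincubated 10 min at ambient with compound, then OMFP substrate added at 50 uM; 10 min reaction in 50 mM HEPES pH 7.5, 50 mM NaCl, 5 uM MgCl2, 0.05% BSA, 1 mM DTT. Fluorescence read at Ex 485/Em 525 nm.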
TrxR1 inh: inhibitors of rat thioredoxin reductase 1 | O89049 | recombinant rTrxR1, NADPH fluorescence consumption, selenite substrate | Potency, µM (titrated, usually from 114 µM), without a hit: at the top dose activity change, negative = inhibition, hits mostly inhibitors | 390,000 compounds, 1% hits; note: potency is the fitted concentration of half-maximal effect; nearly all actives have a fitted effect of over 65% in size
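Rat TrxR1 (90 nM in the dispensed reagent) was pre-reduced with 400 uM NADPH for 5 min at room temperature, then incubated with compound for 15 min. After 400 uM selenite was added, NADPH fluorescence (Ex 340/Em 450 nm) was followed for 8 min.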
Six1-Eya2 blk: blocks human Six1 binding to Eya2 | AID 651725 | 360,000 compounds, 0.56% hits | AlphaScreen GST-Six1/His-Eya2 binding, biochemical; active compounds read low | activity change, % (test concentration not listed); in the data active = activity change below about -65%; inconclusive = mostly about -30% to -63%
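Six1/Eya2 binding was read as AlphaScreen signal after compounds were pinned into GST-Six1 plus His-tagged Eya2 (5X stock 250/500 nM) in pH 8.0 Tris/NaCl/TCEP buffer, beads added, then incubated 1 h, 37 C, dark.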
TrxR1 substrate: rat thioredoxin reductase 1 substrate activity; Potency, µM (series often up to 114 µM), inactives show at the top dose activity change, negative = substrate turnover; 390,000 compounds, 0.01% hits; O89049; purified TrxR1 substrate turnover, NADPH consumption readout; note: potency is the fitted concentration of half-maximal effect; nearly all actives have a fitted effect of over 50% in size
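Rat TrxR1, dispensed at 90 nM, was prereduced with 400 uM NADPH (final) for 5 min at ~22 deg C, then incubated with compound 15 min before 400 uM selenite. A first-read NADPH fluorescence drop versus no-compound background flagged substrates.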
CtBP-E1A blk: CtBP/E1A binding inhibition; AlphaScreen GST-E1A/His-CtBP binding, 1536-well; active compounds read low; AID 651724; activity change, % (test concentration not listed); 340,000 compounds, 0.49% hits; in the data active = activity change below about -65%; inconclusive = mostly about -30% to -63%
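Homogeneous bead-based format: GST-tagged E1A captured on glutathione donor beads, His-tagged CtBP on nickel acceptor beads; compounds precede bead addition by 2 h at 37 °C.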
Active calls of the source: *; u = inconclusive; x = no result given; [ ] = remark or other dose. Unless noted, calls come from the whole dose curve; as a rule, active = well fitted curve in the direction sought with a large enough effect; inconclusive = small, poorly fitted or top-dose-only effect, or another doubt; inactive = no such curve, though single readings can be large; an effect the other way counts as inactive or inconclusive. % is set by controls: 0 for no effect and ±100 for the full control effect.

SMILES	GALK inhibitor	Eya2 phos inh	TrxR1 inh	Six1-Eya2 blk	TrxR1 substrate	CtBP-E1A blk
COc1ccc(C2NC(Cc3ccccc3)(C(=O)O)C3C(=O)N(c4ccccc4OC)C(=O)C23)cc1 (stereo not given)	-1.5%	-0.8%	56.2µM*	-5.5	7.0%	-1.3
CCn1c2ccccc2c2cc(NC(=O)c3coc(=O)c(Br)c3)ccc21	-2.3%	14.0%	x	x	x	x
COc1ccc(C2Nc3cccc4cccc(c34)N2)cc1Br	3.9%	-26.0%	u	13.4	0.1%	-1.1
CCCCCc1cc(=O)oc2c(C(CCN3CCN(c4ccccc4)CC3)c3ccc(N(C)C)cc3)c(OC)cc(OC)c12 (stereo not given)	4.0%	-9.8%	35.0%	-66.2*	11.1%	-28.4
CCN(CC)C(=O)CSc1nc(-c2ccc(C)cc2)nc2c1Cc1c(CO)cnc(C)c1O2	x	x	20µM*	x	-4.6%	x
O=c1c(Cl)c(Cl)cnn1Cc1ccccc1Cl	0.7%	-0.7%	20µM*	-5.3	4.6%	4.6
CCOC(=O)c1cccc(NC(=O)c2nn(-c3ccc(OC)cc3)c(=O)c3c2c2ccccc2n3C)c1	x	x	20.1%	x	5.0%	x
CCn1c(SCC(=O)Nc2ccc3c(c2)c2ccccc2n3CC)nnc1-c1ccco1	4.4%	5.0%	2.82µM*	u	0.3%	10.2
Cc1[nH]n(-c2ccccc2)c(=O)c1/C=N\NC(=O)C1COc2ccccc2O1 (stereo not given)	-0.7%	0.8%	-17.2%	-88.7*	-15.3%	-80.6*
CN(C)c1ccc(CN(C(=O)/C=C/c2ccco2)C2CCS(=O)(=O)C2)cc1 (stereo not given)	4.0%	3.4%	-12.8%[57.1 µM]	-3.3	-8.4%[57.1 µM]	-9.9
COC(=O)c1c(SCC(=O)Nc2cc(C)cc(C)c2)[nH]c2ccccc2c1=O	x	x	7.4%	x	-1.4%	x
CN(Cc1ccccc1)C(=O)c1nc[nH]c1C(=O)N1CCc2ccccc2C1	x	0.0%	39.8µM*	2.6	0.7%	-1.4
NC(=O)c1sc2nc(-c3ccco3)ccc2c1N	1.7%	-16.0%	44.7µM*	-26.5	6.7%	21.4
CCOc1ccccc1N1CCN(C2=C(NS(=O)(=O)c3cccs3)C(=O)c3ccccc3C2=O)CC1	0.4%	11.5%	u	-65.2*	-6.6%	-75.6*
Cc1ccc(-c2nn3c(C)nnc3s2)cc1NC(=O)c1ccc(-c2ccc(Cl)cc2Cl)o1	-3.6%	-6.9%	12.7%	-0.9	112.1%	2.9
CCc1ccc(CNC(=O)C2COc3ccccc3C2)cc1 (stereo not given)	x	x	24.2%[57.1 µM]	x	10.3%[57.1 µM]	x
C/C=C1\COC(C(=O)NCCN2CCOCC2)(C(F)(F)F)C=C1C=C(C)C (stereo not given)	x	x	10µM*	x	1.4%	x
CN(C)c1ccc(N=Nc2ccccc2C(=O)OCC(=O)N(C)c2ccccc2)cc1	-2.3%	-7.0%	-1.1%	-67.3*	-6.5%	-66.1*
COc1cc(NC(=O)CCS(=O)(=O)c2ccc3c(c2)CC(=O)N3C)cc(OC)c1OC	x	x	7.2%[57.1 µM]	x	2.6%[57.1 µM]	x
COc1c(C)cccc1C(=O)Nc1ccc(-c2nc3ccccc3s2)c(Cl)c1	x	x	47.0%	x	60.5%	x
O=C(Nc1nccs1)c1nc[nH]c1C(=O)NCc1ccccc1	x	-3.2%	-12.1%	u	-13.8%	u
Cc1ccn2c(NC3CCCCC3)c(-c3ccc(C)o3)nc2c1	x	x	-14.2%	x	20.8%	x
c1ccc(N=Nc2ccc3cccccc2-3)cc1	x	x	12.1%[11.4 µM]	-98.4*	1.7%[57.1 µM]	-89.7*
O=C1CSC(=S)N1/N=C/C=C/c1ccccc1	x	-13.4%	28.2µM*	-15.2	-7.2%	-27.8
O=C(c1cnc(N2CCCCC2)c2ccccc12)N1CCN(c2ccc(Cl)cc2)CC1	x	x	28.8%[57.1 µM]	x	1.6%[57.1 µM]	x
SMILES	GALK inhibitor	Eya2 phos inh	TrxR1 inh	Six1-Eya2 blk	TrxR1 substrate	CtBP-E1A blk
CCn1c(=O)c2cc(C(=O)N(CCCOC(C)C)Cc3ccco3)sc2c2ccccc21	x	x	12.3%	x	16.1%	x
CCc1cccc(C)c1NC(=O)c1ccoc1C	1.8%	21.2%[15.4 µM]	20µM*	4.5	-1.4%	-7.7
COc1cc(OC)c2c(-c3ccccc3)cc(=O)oc2c1C(CCN1CCN(c2ccccc2)CC1)c1ccc(N(C)C)cc1 (stereo not given)	-1.0%	-2.1%	14.1%	u	-3.4%	u
NC(=O)c1sc2nc3c(c(-c4ccco4)c2c1N)CCC3	-0.3%	4.9%	-18.7%	-70.7*	1.3%	-6.5
OCCN(Cc1ccccn1)Cc1ccccn1	x	x	x	-89.6*	x	-89.3*
Cc1ccc(Cn2ncc(Cl)c(Cl)c2=O)cc1	-0.2%	-3.2%	6.31µM*	-3.7	5.1%	11.9
Cc1c(C#N)c(NC(=O)CCl)n(Cc2cccs2)c1C	0.8%	4.3%	3.55µM*	-1.8	8.7%	-0.9
CCOC(=O)c1ccc(NC(=O)Cn2cc(C(=O)c3ccc(Cl)cc3)c(=O)c3ccc(C)nc32)cc1	x	x	9.2%	x	-4.8%	x
CCCOc1cccc(C2c3c(oc4ccc(F)cc4c3=O)C(=O)N2Cc2ccc3c(c2)OCO3)c1 (stereo not given)	x	x	6.7%	x	-1.7%	x
O=C(Nc1ccc(OC(F)F)cc1)c1nc(S(=O)(=O)Cc2ccccc2F)ncc1Cl	x	x	3.55µM*	x	1.2%	x
CCCCNc1nc(Oc2ccc(=O)n(C)n2)nc(N(C)C)n1	x	x	15.0%	x	0.4%	x
CCOC(=O)C1=C(C)NC2=C(C(=O)C(C(=O)OCC)C(c3ccco3)C2)C1c1ccccc1C (stereo not given)	x	x	22.4%	x	36.9%	x
CCCCc1ccc(-c2nn[nH]n2)nc1	x	x	x	-81.4*	x	u
CCC(=O)NC(c1ccccc1OC)c1ccc2cccnc2c1O (stereo not given)	-0.3%	6.5%	25.8%	-88.4*	9.5%	u
O=C1CSC(=S)N1N=Cc1c(O)ccc2ccccc12	x	x	-3.0%[11.4 µM]	-88.4*	5.7%[11.4 µM]	-88.5*
CCN1C(=O)c2ccccc2S(=O)c2ccc(C(=O)N3CCN(c4cc(Cl)ccc4C)CC3)cc21 (stereo not given)	x	x	16.3%	x	3.7%	x
CC(C)(C)n1ncc2c(=O)n(Cc3ccc([S+](=O)([O-])N4CCOCC4)cc3)cnc21	x	x	-9.5%	x	-2.7%	x
COc1ccc(CN(C(=O)/C=C/c2ccco2)C2CCS(=O)(=O)C2)cc1 (stereo not given)	5.5%	17.3%	-86.9%	-9.1	12.7%[11.4 µM]	-17.4
CCN(CC)c1ccc(C=Nc2cc(C)cc(C)c2)c(O)c1	x	0.3%	-7.6%	1.3	-15.5%	-13.0
CCCCn1nnc(NC(=S)NC(=O)c2ccc(OCC)c([N+](=O)[O-])c2)n1	-4.2%	5.1%	79.4µM*	-1.8	3.6%	-5.0
Cc1cc(C)cc(Cn2ncc(Cl)c(Cl)c2=O)c1	-0.4%	-14.3%	6.31µM*	-2.1	3.8%	5.9

Screening results: PubChem, National Center for Advancing Translational Sciences (NCATS)
